# Activity calls are given as the source filed them. Rule for the calls: active = hit-call score of the fitted dose curve at least 0.9, where 1 is the maximum; inactive = score below 0.9.
# Target: human AMPKalpha1 CAMK Kinase, PRKAA1 (gene 5562) (UniProt Q13131)
# Test: ERF_KP_ENZ_hPRKAA1: Eurofins (ERF) Enzymatic Radiometric [10 uM ATP] KinaseProfiler LeadHunter Assay for human AMPKalpha1 CAMK Kinase
# Protocol: ERF_KP_ENZ_hPRKAA1 is a biochemical, single-readout assay that uses extracted gene-proteins in a cell-free assay. Measurements were taken 0.66 hour after chemical dosing in a 96-well plate. See AMPKalpha1 Human CAMK Kinase Enzymatic Radiometric Assay [10 uM ATP], KinaseProfiler.ERF_KP_ENZ_hPRKAA1 is an assay component calculated from the ERF_KP_ENZ_hPRKAA1 assay. It is designed to measure enzyme activity using a type of enzyme reporter as detected by scintillation counting with radiometry technology.Data from the assay component ERF_KP_ENZ_hPRKAA1 was analyzed at the assay endpoint, ERF_KP_ENZ_hPRKAA1, in the positive analysis fitting direction relative to DMSO as the negative control and baseline of activity. Using a type of enzyme reporter, loss-of-signal activity can be used to understand changes in enzymatic activity as they relate to gene PRKAA1. To generalize the intended target to other relatable targets, this assay endpoint is annotated to the kinase intended target family, where the subfamily is serine/threonine kinase.
# AMPK (a1, b1, g1) (h) is incubated with 8 mM MOPS pH 7.0, 0.2 mM EDTA, 200 uM AMP, 100 uM […], 10 mM MgAcetate and [gamma-33P]-ATP (specific activity and concentration as required). The reaction is initiated by the addition of the Mg/ATP mix. […]
# Sequence of human AMPKalpha1 CAMK Kinase, PRKAA1 (gene 5562) (Q13131 whole entry, looked up): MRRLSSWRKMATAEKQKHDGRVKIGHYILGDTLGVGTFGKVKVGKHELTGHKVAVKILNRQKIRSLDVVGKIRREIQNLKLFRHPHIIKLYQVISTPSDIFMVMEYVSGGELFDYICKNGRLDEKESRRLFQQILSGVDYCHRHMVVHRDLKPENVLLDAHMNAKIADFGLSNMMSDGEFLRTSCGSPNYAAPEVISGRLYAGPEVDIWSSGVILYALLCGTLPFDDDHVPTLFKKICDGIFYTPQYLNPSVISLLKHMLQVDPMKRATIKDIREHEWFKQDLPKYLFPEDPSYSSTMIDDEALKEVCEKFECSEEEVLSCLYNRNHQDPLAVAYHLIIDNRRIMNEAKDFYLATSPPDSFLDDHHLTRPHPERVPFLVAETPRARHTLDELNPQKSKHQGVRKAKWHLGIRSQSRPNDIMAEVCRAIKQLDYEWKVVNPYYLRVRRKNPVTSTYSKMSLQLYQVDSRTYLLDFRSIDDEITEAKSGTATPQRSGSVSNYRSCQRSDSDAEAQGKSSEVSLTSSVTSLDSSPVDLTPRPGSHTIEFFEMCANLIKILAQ
row,Compound,AC50
1,O=C(/C=C/c1ccc(O)cc1)CC(=O)/C=C/c1ccc(O)cc1,0.298 nM (active)

# Source: PubChem BioAssay AID2284118 (EPA ToxCast)
